Test results as given in PubChem BioAssay (NCI).
The panel holds about 79,000 compounds, 15% with a hit somewhere; the sample as a whole holds those more often. No stated cut-off is given here; in the data, active means growth inhibition above about 70%; inactive means the rest. Where a SMILES comes first, the peptide text is derived from it. [ ]: non-standard residue; d: D form. The star is where a group is joined. ξ: configuration not given here. dThr(3ξ) = CC(O)[C@@H](N)C(=O)O; dNMeL = CN[C@H](CC(C)C)C(=O)O; OBn = c1ccc(CO*)cc1; ξLac = CC(O)C(=O)O

Key:
[1] = NCI Yeast Anticancer Drug Screen. Data for the rad50 strain (AID 155);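 further: 0% = growth of vehicle-only cultures of the same strain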; conditions: S. cerevisiae rad50 strain growth inhibition; at 50.0 µM; hits give high values
Summary of the method: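 Compounds were tested on a yeast strain with an engineered DNA damage repair alteration; the reported value is growth inhibition normalised to vehicle treatment.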

[2] = NCI Yeast Anticancer Drug Screen. Data for the mec2-1 strain (AID 157); conditions: S. cerevisiae mec2-1 strain, at 50.0 µM, hits give high values
Summary of the method: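 Test agents were screened against the mec2-1 yeast strain, with defined DNA repair or cell cycle alteration. Growth was scored as inhibition against vehicle-only controls.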

[3] = NCI Yeast Anticancer Drug Screen. Data for the sgs1 mgt1 strain (AID 161);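 further: 0% = growth of cultures given vehicle only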; conditions: S. cerevisiae sgs1 mgt1 strain, at 50.0 µM, hits give high values
Summary of the method: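 Test agents were incubated with a DNA-repair-mutant yeast strain. Growth was then read and compared against vehicle-treated controls.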

[4] = NCI Yeast Anticancer Drug Screen. Data for the cln2 rad14 strain (AID 165);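 further: 0% = growth equal to vehicle treated cultures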; conditions: S. cerevisiae cln2 rad14 strain, at 50.0 µM, hits give high values
Summary of the method: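 Growth of compound-exposed yeast (cln2 rad14 genotype) measured and expressed as inhibition relative to vehicle.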

[5] = NCI Yeast Anticancer Drug Screen. Data for the bub3 strain (AID 167); conditions: S. cerevisiae bub3 mutant strain, at 50.0 µM, hits give high values
Summary of the method: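 Growth of a checkpoint-deficient yeast mutant is measured after compound exposure. Values represent inhibition relative to vehicle.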

[6] = NCI Yeast Anticancer Drug Screen. Data for the mlh1 rad18 strain (AID 175); conditions: S. cerevisiae mlh1 rad18 strain growth inhibition; at 50.0 µM; hits give high values
Summary of the method: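 In this whole-cell yeast screen, a strain with altered DNA damage repair is challenged with compound, and its growth is measured against matched vehicle-treated controls.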

Measured: growth inhibition

Cc1cc(C(C)(C)C)nc(C(C)(C)C)c1
inactive: [1] 13.1% | [2] 6.4% | [3] 15.2% | [4] -60.6% | [5] 0.8% | [6] -4.85%

O=c1nc(-c2ccco2)sc(=O)[nH]1
inactive: [1] -0.05% | [2] -5.6% | [3] -8.35% | [4] 13.2% | [5] -5.85% | [6] -3.4%

CC(=O)Oc1cc(C)c(OC(C)=O)cc1C
inactive: [1] -11.3% | [2] -14.3% | [3] 3.1% | [4] -1.85% | [5] 16.9% | [6] 14.3%

O=C(/C=N\O)c1ccccc1[N+](=O)[O-]
inactive: [1] -5.6% | [2] -4.85% | [3] 7.6% | [4] -37.5% | [5] -1.35% | [6] -19.1%

C(CN1CCC2CCC(C2)C1)=C(c1ccccc1)c1ccccc1 (stereo unspecified)
inactive: [1] 3.75% | [2] -1.3% | [3] 15.3% | [4] -17.9% | [5] 26.1% | [6] 4.35%

CN(CC(=O)O)Cc1ccccc1
inactive: [1] 9.5% | [2] 19.4% | [3] 10.5% | [4] -13.9% | [5] 9.35% | [6] 3.3%

CC(=O)OC1C=CC(OC(C)=O)C2C1[C@H]1C3C=CC=CC3[C@@H]2S1=O (stereo partly specified)
inactive: [1] -36.8% | [2] -35.8% | [3] -17.2% | [4] -6.5% | [5] 6.25% | [6] -27.1%

CCC1CCC(=O)NC1=O (stereo unspecified)
inactive: [1] -10.3% | [2] -1.15% | [3] 11.7% | [4] -7.75% | [5] -9.6% | [6] 1.5%

CC1([N+](=O)[O-])COC2(CCCC2)OC1
inactive: [1] 26.4% | [2] 12.2% | [3] 4.75% | [4] -21.8% | [5] -12.9% | [6] 33.6%

Cc1ccc2c(ccc3nnc(C)n32)c1
inactive: [1] 9.15% | [2] 4.05% | [3] 4.65% | [4] -2.95% | [5] 2.75% | [6] 10.8%

BrC1(Br)C2COCOCC21 (stereo unspecified)
inactive: [1] -9.6% | [2] -1.4% | [3] -1.05% | [4] 0.55% | [5] -4.75% | [6] 8.05%

O=C(O)c1cc(-c2c(Cl)cccc2Cl)nc2cc3ccccc3cc12
inactive: [1] 26% | [2] 15.8% | [3] 28.9% | [4] 21.4% | [5] 36.4% | [6] 26.4%

CC1Cc2ccccc2C2=C3CC=CCC3C3C(=O)OC(=O)C3C21 (stereo unspecified)
inactive: [1] 11.4% | [2] 8.05% | [3] 0.5% | [4] 2.3% | [5] 6.05% | [6] 7.65%

CCOC(=O)c1c(NCCO)c(-c2ccccc2)c(=O)n2c1[nH]c1ccccc12
inactive: [1] 2.1% | [2] 6.6% | [3] 4.8% | [4] -1% | [5] -0.9% | [6] 14.9%

CCOC(=O)/C(=C\c1cccc(F)c1)C(C)=O
inactive: [1] 20.6% | [2] 15.3% | [3] 7.05% | [4] -4.9% | [5] 13.7% | [6] 41.5%

COc1ccc2c(C)cc(N/N=C(\C)C=O)nc2c1
inactive: [1] 19.9% | [2] 19.4% | [3] 18.8% | [4] 11.9% | [5] 10.8% | [6] -9.45%

CCCc1cc(=O)oc2c3c(c4c(c12)OC(C)(C)CC4)O[C@H](C)C(C)C3=O (stereo partly specified)
inactive: [1] -26.9% | [2] -30% | [3] -28.8% | [4] 0.4% | [5] 6.85% | [6] -45%

N#Cc1c(O)c(N=Nc2ccccc2F)c(=O)n2c1[nH]c1ccccc12
inactive: [1] -24.4% | [2] -15.7% | [3] -10.4% | [4] 4.1% | [5] -6.85% | [6] -47.8%

CC(C)(C)C(OC(=O)Cc1ccccc1)c1ccc2c(c1)OCO2 (stereo unspecified)
inactive: [1] -9.05% | [2] -2.7% | [3] 2% | [4] -3.25% | [5] 51.4% | [6] -12.1%

CSC1=N/C(=C\c2ccc(C)cc2)C(=O)N1
inactive: [1] -35.5% | [2] 0.3% | [3] 20.2% | [4] 0.85% | [5] -6.35% | [6] -10.5%

Cc1ccccc1/C=C/C(=O)O
inactive: [1] -0.4% | [2] -9.95% | [3] -0.45% | [4] -13.6% | [5] -24.4% | [6] -12.7%

CCCc1cc(=O)oc2c3c(c4c(c12)OC(C)(C)C=C4)O[C@H](C)[C@@H](C)C3O (stereo partly specified)
inactive: [1] -6.25% | [2] 9.3% | [3] -1.45% | [4] -1.5% | [5] 11.3% | [6] -3.4%

COC(=O)c1cc(-c2ccc(F)cc2)[nH]c(=O)c1C#N
inactive: [1] 6.3% | [2] -10.4% | [3] 15.3% | [4] 13.4% | [5] -25.8% | [6] 16.6%

CN(CN(C)N=Nc1ccc(Br)cc1)CN(C)N=Nc1ccc(Br)cc1
inactive: [1] -0.7% | [2] 19.6% | [3] 4.45% | [4] 23.2% | [5] 5.1% | [6] 15%

COc1cc(NC(C)CNC(C)C)c2ncccc2c1 (stereo unspecified)
inactive: [1] -15.7% | [2] -4.85% | [3] -2.1% | [4] -34% | [5] 7% | [6] 2.1%

Cc1ccc(N=NC(=O)NNc2ccc(C)cc2Br)c(Br)c1
inactive: [1] 19.4% | [2] -8.8% | [3] -3.8% | [4] 15.2% | [5] -6.5% | [6] 14.6%

COc1ccc(S(=O)(=O)N(CC(=O)O)c2ccccc2)cc1
inactive: [1] -19.3% | [2] -6% | [3] -4.35% | [4] -6.15% | [5] -7.75% | [6] -0.7%

CCC(Oc1ccc(OC)c2c1C(=O)CCC2)C(=O)O (stereo unspecified)
inactive: [1] 5.95% | [2] 1% | [3] -18.9% | [4] 11.4% | [5] -0.85% | [6] 7.55%

CC(=O)OC(C)[C@@H](NC(=O)[C@@H](CC(C)C)N(C)C(=O)[C@@H]1CCCN1C(=O)C(C)O)C(=O)OCc1ccccc1 (stereo partly specified) (H-[ξLac]P[dNMeL][dThr(3ξ)](Ac)-OBn)
inactive: [1] 8.75% | [2] 24.4% | [3] -16.8% | [4] 8.2% | [5] -30.4% | [6] -37.3%

Brc1ccc(-c2ccc(Br)cc2)cc1
inactive: [1] -4.45% | [2] -4.35% | [3] 6.25% | [4] -44% | [5] -19.1% | [6] -5.25%

CN1C(=O)NC(C)(C)C1=O
inactive: [1] -1.5% | [2] 3.3% | [3] -1.75% | [4] -13.7% | [5] -8.45% | [6] -4.95%

CSc1nc(SC)c(Nc2cccc(C)c2)c(SC)n1
inactive: [1] -8.65% | [2] 7.7% | [3] 4.2% | [4] -38% | [5] 21.8% | [6] -0.3%

COC(=O)CN(CC(=O)OC)C(C)=O
inactive: [1] -9.2% | [2] -4.35% | [3] -0.05% | [4] 2.7% | [5] 13.5% | [6] 0.6%

COc1ccccc1NC(=O)CC(=O)NN
inactive: [1] -0.25% | [2] 2.15% | [3] -3.9% | [4] -25.1% | [5] -1.8% | [6] 0.7%

Cc1cc(=O)[nH]n1-c1ccc([N+](=O)[O-])cc1
inactive: [1] 6.15% | [2] -2.4% | [3] 5.3% | [4] -9.8% | [5] -1.7% | [6] 14.8%

Clc1ccc(N=Nc2ccccn2)cc1
inactive: [1] 18.1% | [2] 2% | [3] -11.1% | [4] -65% | [5] -7.6% | [6] -12.2%

CC(=O)NCCCOc1ccc(N)cc1
inactive: [1] -3.7% | [2] 4.05% | [3] -0.4% | [4] -27.1% | [5] -2.3% | [6] -11.9%

NCC1CC1
inactive: [1] 19.1% | [2] -2.25% | [3] 9.75% | [4] 8.65% | [5] -11.8% | [6] 14.7%

CC(C)c1cccc(C(C)C)c1NC(=O)OC1CCCCC1C (stereo unspecified)
inactive: [1] -21.1% | [2] -17.6% | [3] 7% | [4] -1.95% | [5] -4.65% | [6] -6.4%

C1=CCC(C(Nc2nncs2)Nc2nncs2)CC1 (stereo unspecified)
inactive: [1] 6.25% | [2] 3.95% | [3] 19.6% | [4] 7.05% | [5] -24.9% | [6] 9.25%

CCOC(=O)N1CCC2C(=C(C)C(C)C3=C2C(=O)c2ccccc2C3=O)C1 (stereo unspecified)
inactive: [1] -11.5% | [2] -3.5% | [3] -8.9% | [4] 16.9% | [5] 62.4% | [6] 7.1%
